In all, about 5,500 compounds went through this assay and about 2,000 (36%) were called active. Not shown: some 18% with an inconclusive outcome. Cut-off read from the data, not from the text of the source: active = normalized growth mostly below about 0.91 (no sharp cut-off); inconclusive = no clear call, values can overlap the other calls; inactive = mostly above about 0.92. The list shows a part of the results.
Assay: chemical genetic growth profiling, strain panel (AID 1159580);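 note: tested at 20 µM; growth read once vehicle control cultures reached saturation at 30 °C; 1 = growth at the plate median or of vehicle wells; lower values mean less growth of the strain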
Details: S. cerevisiae deletion strains, growth OD
[1] = locus YAL013W, strain DEP1, hits give low values
[2] = locus YAL040C, strain CLN3, hits give low values
[3] = locus YCL061C, strain MRC1 (second series), hits give low values
[4] = locus YDR363W, strain ESC2, hits give low values
[5] = locus YER002W, strain NOP16, hits give low values
[6] = locus YJR075W, strain HOC1, hits give low values
[7] = locus YNL175C, strain NOP13, hits give low values
[8] = locus YNL197C, strain WHI3, hits give low values
[9] = locus YNL224C, strain SQS1, hits give low values
[10] = locus YNL322C, strain KRE1, hits give low values
[11] = locus YOR083W, strain WHI5 (second series), hits give low values
[12] = locus YPL055C, strain LGE1, hits give low values
[13] = locus YPL241C, strain CIN2, hits give low values
[14] = locus YNL153C, strain GIM3, hits give low values

Measured: normalized growth

N[C@@H](Cc1c[nH]c2ccc(O)cc12)C(=O)O
inactive: [1] 1.02 | [2] 0.959 | [3] 1.01 | locus YDR150W, strain NUM1, hits give low values 1.03 | [4] 1.01 | [5] 1 | [6] 1.01 | locus YMR263W, strain SAP30, hits give low values 0.997 | [7] 1.03 | [8] 1 | [9] 1.01 | [10] 1.01 | [11] 1.02 | [12] 1.03 | [13] 1

N[C@@H](Cc1ccc(O)c(I)c1)C(=O)O
inactive: [1] 0.997 | [2] 0.991 | [3] 1 | [4] 1.01 | [5] 1.02 | locus YGR078C, strain PAC10, hits give low values 1.01 | locus YGR229C, strain SMI1, hits give low values 1.01 | [6] 0.991 | locus YMR307W, strain GAS1, hits give low values 0.992 | [14] 1 | [7] 1 | [8] 0.997 | [9] 1.01 | [11] 1.02 | [12] 0.979 | [13] 0.993

N[C@@H](Cc1ccc(F)cc1)C(=O)O
inactive: [1] 1.01 | [2] 0.992 | [3] 0.995 | [4] 1.01 | [5] 0.99 | [14] 0.995 | [7] 0.978 | [8] 0.995 | [9] 0.967 | [10] 1 | [11] 0.988 | [12] 0.99

O=S(=O)([O][Al])OC[C@H]1O[C@@](COS(=O)(=O)[O][Al])(O[C@H]2O[C@H](COS(=O)(=O)[O][Al])[C@@H](OS(=O)(=O)[O][Al])[C@H](OS(=O)(=O)[O][Al])[C@H]2OS(=O)(=O)[O][Al])[C@@H](OS(=O)(=O)[O][Al])[C@@H]1OS(=O)(=O)[O][Al]
inactive: locus YHR030C, strain SLT2, hits give low values 0.977 | locus YHR079C, strain IRE1, hits give low values 0.981 | locus YJL095W, strain BCK1, hits give low values 0.986 | locus YJR066W, strain TOR1, hits give low values 0.958 | locus YLR113W, strain HOG1, hits give low values 0.984 | locus YNL183C, strain NPR1, hits give low values 0.924 | locus YOR231W, strain MKK1, hits give low values 0.98 | locus YPL256C, strain CLN2, hits give low values 0.985

From PubChem BioAssay AID1159580 (chemical genetic matrix, 2015)
